Compounds with a hit are over-represented: about 1.3% of the library has one in this group of screens.
hERG WT inh = qHTS for Inhibitors of KCHN2 3.1: Wildtype qHTS | U2OS, BacMam KCNH2, thallium flux FluxOr; active compounds read low | activity change, % at 1.84 µM | 340,000 tested, 0.37% active;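 active = maximum activity change below -70%; inconclusive = maximum activity change between -70% and -50%; inactive = maximum activity change above -50%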; note: % is set by controls: 0 for no effect and ±100 for the full control effect
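U2OS cells transduced with wild-type KCNH2 virus are loaded with FluxOr dye for 45 min, and thallium flux is measured in kinetic reads before and after stimulation buffer. Rate constants are normalized to DMSO controls.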
TRPV1 potentiator = HTS Assay for Compounds that Act as Potentiators of the Vanilloid Receptor 1 | TRPV1-expressing cells, Fluo-8 calcium influx, capsaicin EC20 potentiation | potentiation, % at 8.33 µM | Transient receptor potential cation channel subfamily V member 1 (Homo sapiens), Q8NER1 | 320,000 tested, 0.02% active | AID 540277, 2011; in the data active = potentiation above about 80%; inconclusive = between about 30% and that limit; note: 0% is about no effect
Target sequence (Q8NER1 whole entry, looked up): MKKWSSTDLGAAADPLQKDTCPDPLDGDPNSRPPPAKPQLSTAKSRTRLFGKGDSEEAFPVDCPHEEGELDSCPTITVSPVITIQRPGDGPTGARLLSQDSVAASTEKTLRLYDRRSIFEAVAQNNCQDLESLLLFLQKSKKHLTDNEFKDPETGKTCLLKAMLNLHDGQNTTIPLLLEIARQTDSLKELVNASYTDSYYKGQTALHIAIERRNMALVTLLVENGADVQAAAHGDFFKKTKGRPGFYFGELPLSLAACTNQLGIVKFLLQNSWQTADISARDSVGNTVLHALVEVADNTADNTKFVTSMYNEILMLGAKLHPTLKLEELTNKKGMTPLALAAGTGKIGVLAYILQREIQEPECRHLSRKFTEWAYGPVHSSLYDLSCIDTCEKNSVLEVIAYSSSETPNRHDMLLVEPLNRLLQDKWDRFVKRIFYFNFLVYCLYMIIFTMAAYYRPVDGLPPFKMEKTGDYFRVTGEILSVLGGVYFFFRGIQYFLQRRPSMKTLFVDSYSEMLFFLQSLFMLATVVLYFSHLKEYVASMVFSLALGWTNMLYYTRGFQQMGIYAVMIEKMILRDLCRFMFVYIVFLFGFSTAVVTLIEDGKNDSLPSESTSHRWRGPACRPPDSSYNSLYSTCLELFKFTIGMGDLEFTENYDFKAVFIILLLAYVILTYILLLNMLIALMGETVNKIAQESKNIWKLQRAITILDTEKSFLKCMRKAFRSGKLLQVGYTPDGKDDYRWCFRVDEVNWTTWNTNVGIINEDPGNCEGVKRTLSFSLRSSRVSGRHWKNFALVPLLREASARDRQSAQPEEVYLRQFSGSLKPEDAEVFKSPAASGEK
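TRPV1-expressing cells were cultured overnight at 35.5C and loaded with Fluo-8 calcium dye for 40 to 90 min at room temperature. After a 10 s baseline, compound was added and calcium influx was read kinetically for 3 min (ex 480/em 520 nm).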
KCNH2 3.1 inh = qHTS for Inhibitors of KCHN2 3.1: Mutant qHTS; activity change, % (tested at about 1.8 µM); 340,000 tested, 0.95% active; Potassium voltage-gated channel subfamily H member 2, brain isoform KCNH2 3.1 (human); U2OS KCNH2 3.1, thallium flux FluxOr; active compounds read low;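 active = maximum activity change below -70%; inconclusive = maximum activity change from -70% to -50%; inactive = maximum activity change above -50%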;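 note: thallium influx rate constant from kinetic fluorescence after stimulation buffer; % is set by controls: 0 for no effect and ±100 for the full control effect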
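Thallium flux read-out: FluxOr dye with Red40 quencher in HBSS/HEPES, 45 min at RT. Rate constants from kinetic reads were normalized to positive and negative DMSO controls. Cells: U2OS virally expressing the 3.1 isoform.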
MBNL1-CUG inh = qHTS Assay for Inhibitors of MBNL1-poly(CUG) RNA binding; Muscleblind-like protein 1 (Homo sapiens), Q9NR56; TR-FRET MBNL1-His/biotin-(CUG)12 binding, 665/545 ratio; Potency, µM (series often up to 57.5 µM), for the others: at the top dose activity change, negative = inhibition, hits mostly inhibitors; 280,000 tested, 0.036% active; AID 2675, 2010; active = well fitted inhibition curve with a large enough effect in the signal ratio, with a control signal flat, not every such curve was filed as active; inconclusive = small, poorly fitted or top-dose-only effect, or effect the other way, or a change in a side signal; inactive = no such curve, though single readings can be large or run the other way; the % refers to the signal ratio; note: potency is the fitted concentration of half-maximal effect; % is set by controls: 0 for no effect and ±100 for the full control effect
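Inhibition of protein-RNA binding appears as loss of TR-FRET between terbium anti-His antibody on MBNL1-His and streptavidin-XL665 on biotin-(CUG)12. Activity is normalized to buffer-only and uninhibited-complex controls.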
TRPV1 ag = HTS Assay for Compounds that Act as Agonists of the Vanilloid Receptor 1. TRPV1-expressing cells, Fluo-8 calcium influx, agonist mode. activation, % at 8.33 µM. 320,000 tested, 0.19% active. AID 540275, 2011; in the data active = activation above about 80%; inconclusive = between about 30% and that limit; note: 0% is about no effect
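Fluo-8 calcium influx in TRPV1-expressing cells, kinetic read (ex 480/em 520 nm). Compound added and read 3 min for agonist activity, followed by capsaicin at EC20 final and 2 min further read for enhancement.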
Starred values were filed as active, the others as inactive; ? = inconclusive; . = not tested or not shown; ! = repeats disagree.

SMILES	hERG WT inh	TRPV1 potentiator	KCNH2 3.1 inh	MBNL1-CUG inh	TRPV1 ag
O=C(CN1CCN(C(=O)CNC(=O)c2ccc3c(c2)OCO3)CC1)Nc1ccccc1Cl	1.7	-21.2	-3.6	.	15.7
COc1ccc(NC(=O)COc2ccc(/C=N/NC(=O)c3cccnc3)cc2OC)cc1	-0.8	-15.4	5.4	.	0.9
CCn1c(SCC(=O)Nc2sc(C)c(C)c2C#N)nnc1C(C)C	-5.9	-6.8	14.2	-5.5%	1.9
O=C1C2C3C=CC(C4CC34)C2C(=O)N1Cc1ccccc1 (configuration not stated)	-2.0	-15.8	4.2	-4.4%	9.7
Fc1ccccc1C1c2[nH]c3ccccc3c2CCN1Cc1cccn1-c1ncccn1 (configuration not stated)	-44.3	-2.7	-70.7*	-5.4%	-1.1
CCOC(=O)C1CCCN(CC(O)COc2ccccc2C(C)=O)C1 (configuration not stated)	11.4	6.7	-2.2	15.0%	-4.2
Nc1nc(CN2CCN(c3ccccn3)CC2)nc(Nc2ccc(F)cc2)n1	-3.4	2.7	-89.0*	-4.7%	1.0
COc1ccc(CC(=O)N/N=C(\C)CC(=O)Nc2ccc(N(C)C)cc2)cc1	8.2	17.5	-11.3	3.4%	0.6
N#CC(C(=O)NC1CC1)c1nc2ccccc2nc1N1CCN(C/C=C/c2ccccc2)CC1 (configuration not stated)	-104.0*	-8.5	-85.8*	1.6%	22.0
COc1cc(C(=O)NCC(=O)NCC2COc3ccccc3O2)cc(OC)c1OC (configuration not stated)	6.3	1.8	8.9	.	-3.1
O=C(NC1CCN(Cc2ccc(Cl)cc2Cl)CC1)c1ccccc1	-2.0	7.0	-83.6*	-8.1%	-1.9
Cc1ccc(NC(=O)c2nc[nH]c2C(=O)N2CCC(C)CC2)cc1	1.5	2.1	-134.2*	3.2%	15.9
CN1CCN(S(=O)(=O)c2cccc(C(=O)N(C)C(c3ccccc3)c3ccccc3)c2)CC1	10.9	-23.6	-75.4*	.	13.0
CCN(CC(=O)Nc1c(F)cccc1F)C(=O)c1ccc(C(=O)c2ccccc2)cc1	0.3	-2.3	6.6	.	3.1
O=C(CNc1cccc(C(F)(F)F)c1)N/N=C/c1cccc(Br)c1	-3.4	5.4	-5.6	-8.4%	10.7
C=C1CC2C=C(NC(C)=O)CC(C1)C2 (configuration not stated)	-7.4	-4.0	-82.9*	0.7%	-0.3
C/C(=N\NC(=O)c1ccncc1)c1cccc(NC(=O)c2ccc(C(C)(C)C)cc2)c1	-3.1	0.5	-5.7	-1.0%	84.8*
C/C=C(\C)C(=O)NCCN1C2=NC[C@H](Cc3ccccc3)N2C[C@@H]1Cc1ccc(OC)cc1	-25.8	.	-83.2*	.	.
C/C(=N\N=C\c1ccccc1F)c1nnn(-c2nonc2N)c1C	20.0	-4.2	-70.8*	10.8%	9.7
CCOC(=O)[C@H]1[C@H]2COc3ccc(C)cc3[C@@H]2N2C(=O)c3ccc(F)cc3NC(=O)[C@@]12C	2.3	20.0	2.6	.	85.0*
CCn1c(=O)c(C(=O)CN(C)Cc2cccc(OC)c2OC)c(N)n(Cc2ccccc2)c1=O	2.3	4.9	0.2	-8.6%	1.3
Cc1ccc(S(=O)(=O)NCc2ccc(C(=O)NCCCN3CCC(Cc4ccccc4)CC3)cc2)cc1	5.6	-5.6	-81.4*	0.2%	9.4
COc1ccc(NC(=O)c2sc3nc(C)nc(N4CCN(c5ccccn5)CC4)c3c2C)cc1Cl	-77.7*	-0.2	-114.3*	18.5%	4.5
Cc1cc(C)c(S(=O)(=O)Nc2ccccc2C(=O)N2CCCC2)c(C)c1	-1.1	-2.1	-18.9	0.3%	16.3
COc1ccccc1C(=O)Nc1ccc(C(=O)/C=C/c2cccs2)cc1	64.6	-3.5	-82.6*	.	0.4
SMILES	hERG WT inh	TRPV1 potentiator	KCNH2 3.1 inh	MBNL1-CUG inh	TRPV1 ag
CC(=O)N/C(=C\c1ccccc1)C(=O)OC(C)C(=O)Nc1ccccc1F (configuration not stated)	-10.2	-2.7	8.5	.	0.8
Fc1ccccc1OCC1CCCN(Cc2nc(CC3CC3)no2)C1 (configuration not stated)	-2.8	-10.7	-5.0	-0.9%	13.9
CCOC(=O)/C=c1\s/c(=C\c2sccc2C)c(=O)n1CC(=O)NCc1ccc(C)cc1	.	2.7	.	-4.4%	-0.9
COc1ccc(N(CC(=O)NCc2ccccc2)S(C)(=O)=O)cc1	13.6	-3.6	2.2	?	3.8
Cc1c(NC(=S)NC(=O)c2cccc3ccccc23)cccc1C(=O)O	-0.5	18.5	-11.7	17.2%	1.2
COc1ccc(C(=O)N/N=C/c2ccc(OC)c(CN3CCN(c4ccc(F)cc4)CC3)c2)cc1	-168.0*	-7.2	-109.8*	.	1.5
Nn1c(SCC(=O)Nc2ccc(F)c(F)c2)nnc1C1CCCCC1	3.3	-5.3	40.6	-6.8%	0.2
COc1ccc(NC(=O)CN2CCN(c3ccccn3)CC2)cc1Cl	3.0	24.8	-0.8	-0.3%	12.7
COC(=O)C(Cc1ccc(O)cc1)NC(=O)C(C)NC(=O)c1ccc(C(C)(C)C)cc1 (configuration not stated)	-10.4	-7.2	6.7	1.8%	4.2
CCSc1ccc(-c2nn(-c3ccccc3)cc2/C=C(/C#N)C(=O)NC)cc1	-12.6	-3.3	6.4	?	?
COc1ccccc1/C=C(/NC(=O)c1ccccc1)C(=O)NCCCn1ccnc1	14.8	2.0	-4.8	1.2%	-2.2
COc1cccc(NC(=O)CSc2ncc(S(=O)(=O)c3ccccc3)c(=O)[nH]2)c1	-4.6	11.9	6.6	-4.3%	1.3
CCCCN(C(=O)C1CC(=O)N(c2ccc3c(c2)OCCO3)C1)c1c(N)n(CC(C)C)c(=O)[nH]c1=O (configuration not stated)	-151.8*	-11.6	-192.4*	.	2.5
CCN(CC(=O)Nc1c(F)cccc1F)C(=O)c1cccc(S(=O)(=O)NCc2ccccc2)c1	-219.3*	13.0	5.2	.	-0.7
Cc1ccc(NC(=S)NCc2ccc3c(c2)cc(C)n3C)c(C)c1	.	4.5	-103.5*	49.2%	5.2
COc1ccc(C(=O)NC2CC2)cc1OC1CCN(Cc2cnn(C)c2C)CC1	5.2	-0.7	-2.7	-6.0%	-0.6
O=c1c2cn[nH]c2nc(SCc2c(F)cccc2F)n1-c1ccc(Cl)cc1	-229.9*	-9.6	4.0	-3.9%	-1.0
Cc1ccc(C(C)NC(=O)c2cccs2)cc1 (configuration not stated)	0.6	.	0.6	.	.
COCCn1c(SCC(=O)Nc2sc(C)c(C)c2C#N)nnc1C(C)C	-2.0	6.6	-195.1*	0.1%	0.0

Screens from PubChem BioAssay.
